The campaign covered roughly 65,000 compounds. About 3,600 (5.5%) were called active. This excerpt belongs to a sample that is enriched for actives. Values without a mark were called inactive.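 Rule for the calls: active = at 10 µM, mean starting fluorescence two-fold or more over control wells; inactive = the rest.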
Experiment: intrinsic fluorescence of library compounds, ex339/em460 – biochemical, MLSMR library, data from DPM-DC assay, artefact control, profiling panel (AID 709);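 note: signal is the first read of a kinetic run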
Conditions: compound autofluorescence, ex339/em460 nm, NADH buffer; at 10 µM; active compounds read high

Row | SMILES | fluorescence fold increase
1 | CCOC(=O)CC1=C(C(=O)OCC)C2(C(=O)N1)C(C(=O)OC)=C(N)Oc1ccccc12 (stereo not given) | 1.12
2 | COc1ccc(C(=O)CC2C(=O)N(C)C(=O)N(C)C2=O)cc1 | 1.08
3 | N[C@@H](Cc1c[nH]c2ccccc12)c1nnc(SCc2c(F)cccc2Cl)o1 | 1.15
4 | CCOC(=O)c1c(-c2ccccc2)oc2ccc(OC(=O)N(C)C)cc12 | 3.72 (active)
5 | CCC/C(=N\O)c1c[nH]c2ccccc12 | 1.08
6 | CCc1cccc2c(C#N)cn(CC(=O)N3CCOCC3)c12 | 1.27
7 | CCOC(=O)C(O)(c1ccc(NC(=O)c2ccco2)c(OC)c1)C(F)(F)F (stereo not given) | 1.11
8 | CCOC(=O)c1c(N)n(Cc2ccccc2)c2nc3ccccc3nc12 | 4.96 (active)
9 | O=C(O)C1CSC(c2cccnc2)N1 (stereo not given) | 1.05
10 | CC1(C)C(c2ccccc2)=NC(c2cccnc2)=[N+]1[O-] | 1.1
11 | CCOC(=O)C1=C(C)OC(N)=C(C(=O)OC)C12C(=O)Nc1ccc(Br)cc12 (stereo not given) | 1.1
12 | O=C(c1cc(-c2ccncc2)nc2ccccc12)N1CCC2(CC1)OCCO2 | 1.11
13 | Cc1cccc(-n2c(C)nc3cc(C(=O)N4CCC5(CC4)OCCO5)ccc32)c1 | 1.13
14 | CC1=C(C(=O)Nc2ccccc2)SCCO1 | 1.08
15 | COC(=O)COc1cc(C)cc2oc(=O)c3c(c12)CCCC3 | 2.2 (active)
16 | OC(CNC1CCCCC1)c1ccccc1 (stereo not given) | 1.04
17 | CN1CCN(C(=O)COc2ccc(C(C)(C)C)cc2Br)CC1 | 1.12
18 | COc1ccc(CCn2c(O)c(C=NC3CC3)c(=O)[nH]c2=O)cc1OC | 1.06
19 | O=C(c1cc2nc(-c3ccccc3)cc(-c3ccccc3)n2n1)N1CCC2(CC1)OCCO2 | 2.35 (active)
20 | CCOC(=O)c1c(C)c(C(=O)N2CCC3(CC2)OCCO3)c(C)n1CC | 1.05

— PubChem BioAssay AID709 (SRMLSC, 2007)
